According to PubChem BioAssay AID1159580 (chemical genetic matrix, 2015):
About 2,000 (36%) of roughly 5,500 compounds were called active. About 18% were inconclusive and are not listed. Rule as the data show it: active = normalized growth mostly below about 0.91 (no sharp cut-off); inconclusive = no clear call, values can overlap the other calls; inactive = mostly above about 0.92. The list shows a part of the results.

Experiment: chemical genetic growth profiling, strain panel (AID 1159580);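 also: tested at 20 µM; growth read once vehicle control cultures reached saturation at 30 °C; 1 = growth at the plate median or of vehicle wells; lower values mean less growth of the strain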
Conditions: S. cerevisiae deletion strains, growth OD

Measured: normalized growth

CC1CC2C3CC(F)C4=CC(=O)C=CC4(C)C3(F)C(O)CC2(C)C1(O)C(=O)CO (centres undefined)
inactive: locus YAL013W, strain DEP1, hits give low values 1.03 | locus YAL021C, strain ccr4, hits give low values 0.997 | locus YAL026C, strain drs2, hits give low values 1 | locus YAL030W, strain snc1, hits give low values 1 | locus YBL061C, strain skt5, hits give low values 0.996 | locus YBR009C, strain hhf1, hits give low values 0.997 | locus YBR021W, strain FUR4, hits give low values 1.03 | locus YBR023C, strain chs3, hits give low values 0.988 | locus YBR171W, strain sec66, hits give low values 0.997 | locus YBR229C, strain ROT2, hits give low values 1.01 | locus YBR231C, strain swc5, hits give low values 0.992 | locus YBR279W, strain paf1, hits give low values 0.989 | locus YCL011C, strain gbp2, hits give low values 0.992 | locus YCL016C, strain dcc1, hits give low values 0.98 | locus YCL029C, strain bik1, hits give low values 1.03 | locus YCL061C, strain MRC1, hits give low values 0.999 | locus YCL069W, strain vba3, hits give low values 1.01 | locus YCR088W, strain abp1, hits give low values 1 | locus YDL005C, strain med2, hits give low values 0.993 | locus YDL035C, strain GPR1, hits give low values 1.05 | locus YDL040C, strain nat1, hits give low values 0.997 | locus YDL074C, strain BRE1, hits give low values 1.09 | locus YDL101C, strain DUN1, hits give low values 1.02 | locus YDL134C, strain PPH21, hits give low values 1.01 | locus YDL185W, strain tfp1, hits give low values 1.03 | locus YDL192W, strain arf1, hits give low values 1.03 | locus YDR001C, strain nth1, hits give low values 1.01 | locus YDR069C, strain doa4, hits give low values 1.01 | locus YDR101C, strain arx1, hits give low values 1.02 | locus YDR137W, strain rgp1, hits give low values 0.995 | locus YDR150W, strain NUM1, hits give low values 1.03 | locus YDR159W, strain sac3, hits give low values 1.01 | locus YDR162C, strain NBP2, hits give low values 1.02 | locus YDR195W, strain ref2 0.968 | locus YDR297W, strain sur2, hits give low values 0.99 | locus YDR318W, strain mcm21, hits give low values 1.05 | locus YDR334W, strain swr1, hits give low values 0.994 | locus YDR335W, strain msn5, hits give low values 1 | locus YDR388W, hits give low values 1.01 | locus YDR392W, strain spt3, hits give low values 0.995 | locus YDR502C, strain sam2, hits give low values 1.02 | locus YEL003W, strain gim4, hits give low values 1.01 | locus YEL037C, strain rad23, hits give low values 1 | locus YEL061C, strain CIN8 (second series), hits give low values 1.01 | locus YEL061C, strain CIN8, hits give low values 1.01 | locus YER015W, strain faa2, hits give low values 1 | locus YER016W, strain bim1, hits give low values 0.995 | locus YER110C, hits give low values 1.03 | locus YER111C, strain swi4, hits give low values 1 | locus YER155C, strain BEM2 (second series), hits give low values 1.03 | locus YER155C, strain BEM2, hits give low values 0.999 | locus YER167W, strain BCK2, hits give low values 1.05 | locus YFR010W, strain ubp6, hits give low values 1.01 | locus YGL078C, strain dbp3, hits give low values 1.02 | locus YGL086W, strain mad1, hits give low values 1.04 | locus YGL167C, strain pmr1, hits give low values 0.991 | locus YGL173C, strain kem1, hits give low values 1.01 | locus YGL227W, strain vid30, hits give low values 0.998 | locus YGL240W, strain doc1, hits give low values 1 | locus YGL248W, strain PDE1, hits give low values 1.01 | locus YGL253W, strain hxk2, hits give low values 0.983 | locus YGR078C, strain PAC10, hits give low values 1.04 | locus YGR135W, strain pre9, hits give low values 1.03 | locus YGR229C, strain SMI1, hits give low values 1.02 | locus YGR252W, strain gcn5, hits give low values 1.06 | locus YHR013C, strain ard1, hits give low values 0.985 | locus YHR027C, strain rpn1, hits give low values 1.01 | locus YHR030C, strain SLT2, hits give low values 1.02 | locus YHR079C, strain IRE1 (second series), hits give low values 1.02 | locus YHR094C, strain hxt1, hits give low values 1.02 | locus YHR129C, strain ARP1, hits give low values 1.01 | locus YHR142W, strain chs7, hits give low values 0.995 | locus YHR200W, strain rpn10, hits give low values 1.03 | locus YIL066C, strain RNR3, hits give low values 1.04 | locus YIL073C, strain SPO22, hits give low values 1.1 | locus YIL125W, strain kgd1, hits give low values 1.02 | locus YIR030C, strain dcg1, hits give low values 1.02 | locus YJL092W, strain hpr5, hits give low values 1 | locus YJL095W, strain BCK1 (second series), hits give low values 0.997 | locus YJL095W, strain BCK1, hits give low values 1.02 | locus YJL115W, strain asf1, hits give low values 1.01 | locus YJL129C, strain trk1, hits give low values 0.997 | locus YJL134W, strain LCB3, hits give low values 1.02 | locus YJL154C, strain vps35, hits give low values 1.01 | locus YJL164C, strain tpk1, hits give low values 1.01 | locus YJL166W, strain qcr8, hits give low values 0.993 | locus YJL168C, strain set2, hits give low values 1.02 | locus YJL187C, strain SWE1 (second series), hits give low values 1.02 | locus YJL187C, strain SWE1, hits give low values 0.986
